From PubChem BioAssay AID434970 (Sanford-Burnham Center for Chemical Genomics, 2010) come the findings set out here.

In all, about 11,000 compounds went through this assay and about 310 (2.8%) were called active. No stated cut-off is given here; in the data, active means activity change below about -85%; inactive means the rest. The sample as a whole holds a higher share of actives than the screen did.

The experiment has as its system intestinal alkaline phosphatase [Mus musculus]. Kind of experiment: activators of mouse IAP, confirmation, biochemical, luminescence, single concentration (AID 434970). The note with it: purified mouse IAP, CDP-Star luminescence, 30 min, at 10 µM; activation factor: measured here: IAP activation factor, stronger effect = higher value; activity change, negative = activation: stronger effect = lower value.
Regarding `COc1ccc2c(c1)[nH]c1c(=O)n(CCc3cnc[nH]3)cnc12`, the activation factor came to 1.02 and the activity change, negative = activation is -1.9% (inactive).

As to `Cc1cc(C)cc(NC(=S)NCc2ccc3c(c2)OCO3)c1`, the activation factor was 1.81 and the activity change, negative = activation was -80.9% (inactive).

For `O=C(Nc1ccc(Cl)c(C(F)(F)F)c1)NC1CC2CCCC(C1)N2Cc1ccccc1` (centres undefined), the activation factor was 7.69 and the activity change, negative = activation is -669% (active).

Consider `C[C@H](CO)N1C[C@H](C)[C@@H](CN(C)C(=O)Nc2ccccc2)Oc2ccc(NC(=O)Nc3ccccc3)cc2C1=O`, for which the activation factor is 2.23 and the activity change, negative = activation is -123% (active).

For the compound `COc1cc(=O)n(C)c2cc(N(C)C)ccc12`, the activation factor was determined as 0.917 and the activity change, negative = activation was 8.35% (inactive).

With `O=C(Nc1ccccc1)Nc1ccc2c(c1)CCC2`, the activation factor was 1.95 and the activity change, negative = activation is -94.8% (active).

Take `c1ccc(NC2=NCCCCS2)cc1`: the activation factor came out at 1.06 and the activity change, negative = activation is -5.6% (inactive).

As to `Cn1cc(C(=O)c2ccccc2)cc1-c1nc2ccccc2n1C`, the activation factor turned out to be 1.13 and the activity change, negative = activation was -13.2% (inactive).

Regarding `O=C(NCc1csc2ccccc12)Nc1cc(Cl)cc(Cl)c1`, the activation factor worked out at 2.45 and the activity change, negative = activation was -145% (active).

`O=C(Nc1cccc(Cl)c1)Nc1cc(S(=O)(=O)N2CCCCC2)ccc1Cl`: the activation factor amounted to 2.08 and the activity change, negative = activation was -108% (active).

As for `COc1cccc(N=c2oc3ccc(OC)cc3cc2-c2nc3ccccc3[nH]2)c1`, the activation factor stood at 1.03 and the activity change, negative = activation is -2.7% (inactive).

For the compound `COc1cc(NC(=O)CCN2CCN(Cc3ccccc3)CC2)cc(OC)c1`, the activation factor amounted to 0.978 and the activity change, negative = activation was 2.15% (inactive).

As for `COc1ccc(Cc2nc3ccc(C(=O)NCc4ncc(C)[nH]4)cc3o2)cc1OC`, the activation factor was 0.927 and the activity change, negative = activation was 7.3% (inactive).

With `COC(=O)[C@H](C)N(Cc1ccc(Cl)c(Cl)c1)S(=O)(=O)CCNC1CCCC1`, the activation factor worked out at 0.943 and the activity change, negative = activation is 5.7% (inactive).

In the case of `O=C(Nc1ccccc1-c1ccccc1)NC1CC2CCCC(C1)N2CCc1ccccc1` (centres undefined), the activation factor came to 1.76 and the activity change, negative = activation was -76.2% (inactive).

Turning to `CC(Cc1cccs1)NC(=O)Nc1ccc(Cl)c(Cl)c1` (centres undefined), the activation factor is 0.945 and the activity change, negative = activation was 5.6% (inactive).

As for `C[C@H](CO)N1C[C@H](C)[C@@H](CN(C)S(=O)(=O)c2cccs2)Oc2ccc(NC(=O)Nc3ccc4c(c3)OCO4)cc2C1=O`, the activation factor was determined as 1.88 and the activity change, negative = activation is -87.5% (inactive).

As to `NC(=O)C1CCN(CC(=O)Nc2ccccn2)CC1`, the activation factor was 0.922 and the activity change, negative = activation was 7.8% (inactive).

With `Cc1ccc(NC(=O)C2CC(=O)NC(N3CCc4ccccc43)=N2)cc1` (centres undefined), the activation factor was determined as 0.947 and the activity change, negative = activation was 5.35% (inactive).

As to `Cc1ccc(NC(=O)CNc2ccc(OC(C)C)cc2)cc1`, the activation factor was determined as 0.9 and the activity change, negative = activation was 10% (inactive).

In the case of `CCN(CC)S(=O)(=O)c1ccc2c(c1)nc(SCc1nc3ccsc3c(=O)[nH]1)n2CC`, the activation factor turned out to be 0.992 and the activity change, negative = activation is 0.85% (inactive).

As for `O=C(O)C1C2C=CC(O2)C1C(=O)NCCC1=CCCCC1` (centres undefined), the activation factor was determined as 1.12 and the activity change, negative = activation is -12.2% (inactive).

With `CCOc1ccc(C2C(C#N)=C(N)N(c3sc4c(c3C#N)CCCC4)C3=C2C(=O)CCC3)cc1` (centres undefined), the activation factor amounted to 0.903 and the activity change, negative = activation was 9.65% (inactive).

As to `COc1ccc(OC)c(N)c1`, the activation factor turned out to be 0.877 and the activity change, negative = activation was 12.3% (inactive).

Take `C[C@H](CO)N1C[C@H](C)[C@H](CN(C)Cc2ccccc2)Oc2ccc(NC(=O)Nc3ccc(F)cc3)cc2C1=O`: the activation factor came out at 1.54 and the activity change, negative = activation is -53.5% (inactive).

`Cc1cc(C)cc(NC(=O)Nc2ccccc2N2CCCCC2)c1`: the activation factor was determined as 2.12 and the activity change, negative = activation was -112% (active).

Take `FC(F)(F)c1nnc2sc(-c3cccs3)nn12`: the activation factor turned out to be 0.967 and the activity change, negative = activation is 3.3% (inactive).

`O=C(CC(Nc1ccc(F)cc1)C(=O)O)c1ccccc1` (centres undefined): the activation factor was determined as 0.959 and the activity change, negative = activation was 4.1% (inactive).

As to `CC(NC(=O)CCSc1nc(-c2ccc3c(c2)OCO3)cc(C(F)(F)F)n1)c1ccccc1` (centres undefined), the activation factor was 0.978 and the activity change, negative = activation is 2.2% (inactive).

With `CCCN(CCC)C(=O)c1ccc2c(c1)OCO2`, the activation factor is 1.05 and the activity change, negative = activation is -5.1% (inactive).

Consider `O=C(CN1C(=O)C2CC=CCC2C1=O)Nc1ccc(S(=O)(=O)NC2=NCCCCC2)cc1` (centres undefined), for which the activation factor was found to be 0.903 and the activity change, negative = activation is 9.65% (inactive).

In the case of `COc1cc(-c2nnc3n2N=C(c2ccccc2)CS3)cc(OC)c1OC`, the activation factor came to 0.996 and the activity change, negative = activation is 0.4% (inactive).

Regarding `O=C(NCCNS(=O)(=O)c1ccccc1)c1cc(OCC(F)(F)F)ccc1OCC(F)(F)F`, the activation factor was 1.09 and the activity change, negative = activation is -9.5% (inactive).

`COc1ccc(Cl)cc1NC(=O)C1CCCO1` (centres undefined): the activation factor is 0.924 and the activity change, negative = activation is 7.6% (inactive).

Regarding `CCOc1ccc(OCCCN(C)C)cc1`, the activation factor was found to be 0.976 and the activity change, negative = activation was 2.4% (inactive).

As to `O=C(Nc1ccccc1)c1ccc(S(=O)(=O)N2CCOCC2)cc1`, the activation factor was 1.01 and the activity change, negative = activation is -1.35% (inactive).

As for `Cc1ccc(OC(F)F)c(NC(=O)Nc2cccc(C(F)(F)F)c2)c1`, the activation factor was found to be 1.6 and the activity change, negative = activation is -60.4% (inactive).

In the case of `CCOC(=O)c1[nH]c(C)c(CN(CCc2ccccc2)C(=O)CCC(=O)O)c1C`, the activation factor came out at 0.977 and the activity change, negative = activation was 2.3% (inactive).

As for `O=C(Nc1cccc(Cl)c1)Nc1cccc(Cl)c1`, the activation factor turned out to be 3.21 and the activity change, negative = activation was -221% (active).

For `Cc1cccc(NC(=O)/C(=C\c2ccco2)NC(=O)c2cccs2)c1`, the activation factor is 0.978 and the activity change, negative = activation was 2.15% (inactive).

In the case of `O=C(Oc1cccc(NC(=O)c2ccco2)c1)c1ccc(Br)c(S(=O)(=O)N2CCCCC2)c1`, the activation factor was found to be 0.907 and the activity change, negative = activation was 9.3% (inactive).

As for `CCOC(=O)c1ccc(NC(=O)NCCc2ccccc2OC)cc1`, the activation factor came out at 2.01 and the activity change, negative = activation is -101% (active).
